Test results from ChEMBL document CHEMBL3988442, “University of Dundee, Small-Polar-MMV Screening Library” (2021).

Each compound was assayed against T1, Aspartate--tRNA(Asp/Asn) ligase (Mycobacterium tuberculosis (strain ATCC 25618 / H37Rv)) (UniProt P9WFW3) (assay: Assay for Asp RNA synthetase-1 from Mycobacterium tuberculosis). Conditions: 30 µM.
T1 sequence (whole entry): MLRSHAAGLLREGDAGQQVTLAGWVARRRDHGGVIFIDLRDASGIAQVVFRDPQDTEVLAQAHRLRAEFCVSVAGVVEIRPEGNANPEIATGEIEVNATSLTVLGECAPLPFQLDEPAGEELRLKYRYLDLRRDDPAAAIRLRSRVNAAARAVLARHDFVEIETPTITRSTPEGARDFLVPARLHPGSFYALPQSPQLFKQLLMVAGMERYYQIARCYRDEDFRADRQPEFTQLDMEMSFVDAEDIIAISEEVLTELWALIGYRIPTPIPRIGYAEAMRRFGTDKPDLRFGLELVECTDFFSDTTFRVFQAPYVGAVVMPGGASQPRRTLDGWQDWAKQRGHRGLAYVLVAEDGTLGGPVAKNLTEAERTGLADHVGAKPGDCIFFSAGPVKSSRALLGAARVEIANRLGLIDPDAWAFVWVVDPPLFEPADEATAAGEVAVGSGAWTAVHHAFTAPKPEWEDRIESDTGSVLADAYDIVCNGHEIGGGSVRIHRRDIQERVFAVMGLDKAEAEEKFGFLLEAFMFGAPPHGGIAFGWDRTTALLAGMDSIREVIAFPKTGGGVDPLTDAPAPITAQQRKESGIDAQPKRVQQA
Assay type: functional
Design: scale not given: in the data most compounds retested in dose-response had high values
For `Cc1nccn1C1CCCN(C(=O)c2ccc3c(c2)NC(=O)CO3)C1` (stereo not given), the Percent Effect was -2.02%.
`O=C(c1ccncc1)N1CCC(c2nc(O)cc(-c3ccncc3)n2)C1` (stereo not given) was tested, and the Percent Effect was -0.574%.
With `O=C(NCCCNc1ccccc1)c1scnc1Cl` the Percent Effect was -0.926%.
`Cc1ccc(CN(C)C(=O)CN2CCOC(Cn3cncn3)C2)o1` (stereo not given) showed a Percent Effect of 2.6%.
With `O=C(Cc1ccc2c(c1)OCCO2)NC1CCN(CC(F)F)CC1` the Percent Effect was -1.24%.
`Cc1cc(CN2CCN(C(=O)c3sccc3C3CC3)CC2)on1` gave a Percent Effect of 0.922%.
`O=C(Cc1ccccn1)N1CCC2(CC1)CC(Oc1ccccn1)CO2` (stereo not given) showed a Percent Effect of -3.87%.
Work on `CN(C)c1ncnc2c1CCN(CC1CCOC1)CC2` (stereo not given) yielded a Percent Effect of -1.82%.
Compound `CN(CCc1cccs1)C1CCCN(Cc2noc(C3CC3)n2)C1` (stereo not given) has a Percent Effect of -1.53%.
In the case of `CCc1ncc2c(n1)CN(Cc1nc(C)c(C)o1)CC2`, the Percent Effect is reported as 0.259%.
Work on `CC(=O)N1CCC2(CC1)COCCN2CCN(C)C` yielded a Percent Effect of 0.524%.
`COCCN1CCC(NCc2ccc(C#N)cc2)C1` (stereo not given) gave a Percent Effect of -2.03%.
In the case of `Cc1ccc(CC(=O)N2CSCC2C(=O)N(C)Cc2ccco2)o1` (stereo not given), the Percent Effect is reported as 8.09%.
Work on `Cc1ccc(CC(=O)N2CCCC(c3nc(C)cs3)C2)cn1` (stereo not given) yielded a Percent Effect of 2.77%.
With `Cc1cc(NC(=O)CCN(CC2CCOC2)C2CC2)no1` (stereo not given) the Percent Effect was -6.8%.
For `CS(=O)(=O)N1CCCN(C(=O)c2ccc(Cn3ccccc3=O)o2)CC1`, the Percent Effect was 1.66%.
`CN(C)C(=O)CO[C@H]1CN(Cc2ccc(F)cc2)[C@@H]2CCCO[C@H]12` was tested, and the Percent Effect was 5.68%.
`Cc1nc(C)c(C(=O)NCCNC(=O)Cc2cccc(F)c2)s1` showed a Percent Effect of 4.17%.
Compound `Cn1cc(NC(=O)N2CCC(CN3CCCC3)CC2)ccc1=O` has a Percent Effect of -3.79%.
Work on `CSCC(C)(O)CNC(=O)c1ccc(Br)cc1C` (stereo not given) yielded a Percent Effect of -3.46%.
`Cc1ccc(C(=O)N2CCN(CCC(C)(C)C)CC2)c(=O)[nH]1` gave a Percent Effect of -4.54%.
`Cc1ccc(N2CCN(C(=O)COc3ccccc3)CC2)nn1` showed a Percent Effect of -1.15%.
With `CC(C)c1nnc2ccc(N3CCC(C(N)=O)CC3)nn12` the Percent Effect was -3.92%.
For `CC(C)c1nnc2ccc(N3CCC(C(=O)Nc4nccs4)CC3)nn12`, the Percent Effect was -2.93%.
`CCc1ccc(CCC(=O)N2CCOCC2c2ncon2)cc1` (stereo not given) showed a Percent Effect of 2.77%.
`CC(C)COCC(NC(=O)c1ccccn1)c1ccco1` (stereo not given) showed a Percent Effect of -1.2%.
Work on `Cc1cccc(COC[C@@H]2CC[C@H]3[C@H](CCN3Cc3ccco3)O2)n1` yielded a Percent Effect of -0.843%.
`O=C(CN1CCC(c2cccc(F)c2)C1)NCC(F)(F)F` (stereo not given) gave a Percent Effect of -6.79%.
`O=C(Cn1ccc2ccc(Br)cc21)NCc1ccc(C(=O)O)cc1` was tested, and the Percent Effect was 14.7%.
In the case of `COc1c(C(=O)NCc2cccnc2)nnn1Cc1ccc(C)cc1`, the Percent Effect is reported as -4.7%.
`O=C(O)c1cc(S(=O)(=O)N2CCOc3ccccc32)ccc1F` gave a Percent Effect of -4.32%.
Compound `O=C(NCCN1CCCCC1)c1nc2ccccc2c(=O)[nH]1` has a Percent Effect of -1.02%.
Compound `CCCS(=O)(=O)Nc1ccc2c(c1)OCC(C)(C)C(=O)N2C` has a Percent Effect of -4.25%.
With `Cn1cc(C(=O)N2C[C@@H]3COC[C@]3(COCc3cccnc3)C2)cn1` the Percent Effect was -0.306%.
Compound `CCc1nc(C2CCCN2CC(=O)Nc2nncs2)no1` (stereo not given) has a Percent Effect of -0.364%.
`O=C1CC(c2cccnc2)C2(CCN(S(=O)(=O)C3CC3)CC2)N1` (stereo not given) gave a Percent Effect of -1.76%.
Compound `c1ccc2oc(CCCN3CCOC(Cn4cccn4)C3)nc2c1` (stereo not given) has a Percent Effect of 0.605%.
Compound `CN(C(=O)c1ccccc1Cl)C1CCN(c2ccccn2)CC1` has a Percent Effect of 5.42%.
`Cc1nc(C)n(CC2CCCN2CC(=O)Nc2cc(C(C)C)no2)n1` (stereo not given) was tested, and the Percent Effect was 3.17%.
`Fc1cc(CNCc2ccc3c(c2)CCO3)ccc1N1CCOCC1` showed a Percent Effect of -1.01%.
